# Measured values reported in ChEMBL document CHEMBL3988442, “University of Dundee, Small-Polar-MMV Screening Library” (2021).
# Biological target: T1, Methionyl-tRNA synthetase, putative (Leishmania donovani (strain BPK282A1)) (UniProt E9BF75)
# T1 sequence (whole entry): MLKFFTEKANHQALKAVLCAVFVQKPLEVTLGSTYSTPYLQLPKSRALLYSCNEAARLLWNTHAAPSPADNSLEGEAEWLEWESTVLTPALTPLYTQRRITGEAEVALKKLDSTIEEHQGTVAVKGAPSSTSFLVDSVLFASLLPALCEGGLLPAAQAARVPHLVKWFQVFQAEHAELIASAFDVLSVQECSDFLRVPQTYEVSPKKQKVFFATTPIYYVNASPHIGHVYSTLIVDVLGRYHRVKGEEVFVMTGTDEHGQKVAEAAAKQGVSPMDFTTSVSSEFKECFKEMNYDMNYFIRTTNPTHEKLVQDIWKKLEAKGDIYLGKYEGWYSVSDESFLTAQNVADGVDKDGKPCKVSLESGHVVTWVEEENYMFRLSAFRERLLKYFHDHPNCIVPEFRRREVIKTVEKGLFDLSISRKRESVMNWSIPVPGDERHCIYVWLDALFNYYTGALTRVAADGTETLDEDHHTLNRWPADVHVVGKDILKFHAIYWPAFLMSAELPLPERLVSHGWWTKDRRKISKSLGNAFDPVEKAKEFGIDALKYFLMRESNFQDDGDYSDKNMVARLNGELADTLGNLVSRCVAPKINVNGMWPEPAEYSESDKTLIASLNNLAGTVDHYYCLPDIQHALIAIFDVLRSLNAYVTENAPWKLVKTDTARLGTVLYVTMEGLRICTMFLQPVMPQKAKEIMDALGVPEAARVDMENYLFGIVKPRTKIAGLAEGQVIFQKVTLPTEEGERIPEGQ
# Assay: Leishmania donovani Methionine tRNA synthetase (LdMetRS):v7. Dose response assay
# Format: functional
# Design: conc 80 nM, time 150 minutes
compound,measurement,setting,value
C[C@@H](Oc1cc(-n2cnc3cc(N)ccc32)sc1C(N)=O)c1ccccc1Cl,PXC50,MAX_EFFECT 24.18604651,< 4
same,PXC50,MAX_EFFECT 25.87412587,< 4
CCOC(=O)N1CCN(c2nc(C)nc3scc(-c4cccs4)c23)CC1,PXC50,MAX_EFFECT 28.24427481,< 4
same,PXC50,MAX_EFFECT 28.46347607,< 4
CN(C)C(=O)c1ccc2ccc(N3CCN(CC4CC4)CC3)n2c1,PXC50,MAX_EFFECT 43.08390023,< 4
same,PXC50,MAX_EFFECT 51.58878505,< 4
COCCNc1nc(CN2CCOCC2)nc2sc3c(c12)CCCC3,PXC50,MAX_EFFECT -0.877192982,< 4
same,PXC50,MAX_EFFECT -1.5625,< 4
Cc1nc(N2CC[C@@H](O)C2)c2c(-c3cccs3)csc2n1,PXC50,MAX_EFFECT -2.07253886,< 4
same,PXC50,MAX_EFFECT -3.723404255,< 4
CC(C)NC(=O)c1ccc2ccc(N3CCN(S(C)(=O)=O)CC3)n2c1,PXC50,"BOTTOM 1.200641937, HILLSLOPE 2.342552546, MAX_EFFECT 57.54716981, TOP 55.68048652",4.88
same,PXC50,"BOTTOM 2.289724742, HILLSLOPE 1.802731874, MAX_EFFECT 51.59817352, TOP 52.80479707",4.95
CN1CCC(CNC(=O)c2ccc3ccc(N4CCN(S(C)(=O)=O)CC4)n3c2)CC1,PXC50,"BOTTOM 1.275548684, HILLSLOPE 2.230174864, MAX_EFFECT 66.02870813, TOP 65.69793646",4.77
same,PXC50,"BOTTOM -0.677256268, HILLSLOPE 1.919543897, MAX_EFFECT 70.20109689, TOP 75.47637091",4.69
CS(=O)(=O)N1CCN(c2ccc3ccc(C(=O)NCCn4cccn4)cn23)CC1,PXC50,"BOTTOM 1.569537618, HILLSLOPE 2.334941078, MAX_EFFECT 65.07177033, TOP 65.29640188",4.95
same,PXC50,"BOTTOM 7.030389685, HILLSLOPE 2.531896239, MAX_EFFECT 68.73857404, TOP 69.44063033",4.79
COCCNc1nc(-n2nc(C)cc2C)nc2sccc12,PXC50,"BOTTOM 2.201340626, HILLSLOPE 2.387703954, MAX_EFFECT 53.50877193, TOP 100.0",4.03
same,PXC50,MAX_EFFECT 36.45833333,< 4
CS(=O)(=O)N1CCN(c2ccc3ccc(C(=O)NCCc4ccccc4)cn23)CC1,PXC50,"BOTTOM 2.353808238, HILLSLOPE 2.745183605, MAX_EFFECT 51.67464115, TOP 50.17202443",5.02
same,PXC50,"BOTTOM 6.057044372, HILLSLOPE 2.135645997, MAX_EFFECT 57.03839122, TOP 56.72145826",4.82
CS(=O)(=O)N1CCN(c2ccc3ccc(C(=O)N4CCCCO4)cn23)CC1,PXC50,"BOTTOM 3.408302262, HILLSLOPE 2.699207266, MAX_EFFECT 56.14035088, TOP 100.0",4.33
same,PXC50,"BOTTOM -1.088314762, HILLSLOPE 0.901802249, MAX_EFFECT 54.6875, TOP 100.0",4.49
CN(C)C(=O)N1CCN(c2ccc3ccc(C(=O)NC4CC4)cn23)CC1,PXC50,"BOTTOM 3.433705082, HILLSLOPE 1.394575879, MAX_EFFECT 54.57943925, TOP 100.0",4.05
same,PXC50,MAX_EFFECT 48.07256236,< 4
CCn1ncc(-c2cc(C(F)(F)F)nc(N3CCC(N)CC3)n2)c1C,PXC50,MAX_EFFECT 0.522193211,< 4
same,PXC50,MAX_EFFECT 1.305483029,< 4
NC(=O)C1CCN(c2cncc(-n3cccn3)n2)CC1,PXC50,MAX_EFFECT 1.936619718,< 4
same,PXC50,MAX_EFFECT 4.750593824,< 4
N[C@H]1CCOc2c(Cl)cc(Cl)cc21,PXC50,MAX_EFFECT 2.517162471,< 2.7
same,PXC50,MAX_EFFECT 3.676470588,< 2.7
Cc1cc(C)n(C2=NC(NCCC(C)C)c3c(sc4c3CCCC4)N2)n1 (stereo not given),PXC50,MAX_EFFECT 4.798464491,< 4
same,PXC50,MAX_EFFECT 13.23763955,< 4
O=C(NCC1(O)CCCCC1)c1cc(=O)c2ccc(F)c(O)c2o1,PXC50,MAX_EFFECT 5.582137161,< 4
same,PXC50,MAX_EFFECT 7.485604607,< 4
Cc1cc2c(N3CCN(C)CC3)nc(-c3cccnc3)nc2s1,PXC50,MAX_EFFECT 6.010928962,< 4
same,PXC50,MAX_EFFECT 7.486631016,< 4
CC(=O)NCc1nnc2n1CCN(c1nc(C)nc3sccc13)CC2,PXC50,MAX_EFFECT 6.527415144,< 4
same,PXC50,MAX_EFFECT 9.921671018,< 4
Nc1noc2ccc(-c3cnc4ccc(NCc5ccccn5)nn34)cc12,PXC50,MAX_EFFECT 7.291666667,< 4
same,PXC50,MAX_EFFECT 11.84210526,< 4
Cc1nc(N[C@@H](C)C(=O)O)c2c3c(sc2n1)CCCC3,PXC50,MAX_EFFECT 7.446808511,< 4
same,PXC50,MAX_EFFECT 9.32642487,< 4
Cc1nc(NCC(=O)O)c2cc(-c3ccccc3)sc2n1,PXC50,MAX_EFFECT 8.533333333,< 4
same,PXC50,MAX_EFFECT 10.58201058,< 4
Cc1nc(N2CC[C@@H](O)C2)c2c3c(sc2n1)CCCC3,PXC50,MAX_EFFECT 8.838383838,< 4
same,PXC50,MAX_EFFECT 10.20408163,< 4
CCc1nc(NC(C(=O)O)C(C)C)c2cc(CC)sc2n1 (stereo not given),PXC50,MAX_EFFECT 9.289617486,< 4
same,PXC50,MAX_EFFECT 12.29946524,< 4
Cc1nc(NCCCC(=O)O)c2c3c(sc2n1)CCCC3,PXC50,MAX_EFFECT 9.823677582,< 4
same,PXC50,MAX_EFFECT 10.43256997,< 4
Cc1nc(N(C)CC(=O)Nc2cc(C)on2)c2c3c(sc2n1)CCC3,PXC50,MAX_EFFECT 9.844559585,< 4
same,PXC50,MAX_EFFECT 10.63829787,< 4
Cc1sc2nc(CN3CCOCC3)nc(NS(C)(=O)=O)c2c1C,PXC50,MAX_EFFECT 10.38251366,< 4
same,PXC50,MAX_EFFECT 12.29946524,< 4
CC(C)C[C@H](N)COc1ccccc1-c1ccccn1,PXC50,MAX_EFFECT 10.44776119,< 4
same,PXC50,MAX_EFFECT 11.38716356,< 4
COCCN(Cc1cnn(C)c1)c1nc(C)nc2sccc12,PXC50,MAX_EFFECT 10.70496084,< 4
same,PXC50,MAX_EFFECT 11.48825065,< 4
CCc1nc(NCCCN(C)C)c2c3c(sc2n1)CCC3,PXC50,MAX_EFFECT 11.05527638,< 4
same,PXC50,MAX_EFFECT 11.54791155,< 4
